Results published in PubChem BioAssay AID1159537 (DiRusso Lab, Biochemistry Department, University of Nebraska, 2015).
Among all 44,000 compounds or so, about 370 (0.84%) were called active. The rule behind the calls is not given here. The sample as a whole holds a higher share of actives than the screen did.

Assay: inducers of TAG accumulation in Chlamydomonas, primary screen, qHTS, Chlamydomonas reinhardtii (AID 1159537);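 note: hits raise Nile Red signal meaning more stored TAG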
Conditions: Nile Red fluorescence, 72 h, screened at 10 µM (by protocol)
With `NC(=O)c1cc(NC(=O)CCC(=O)O)ccc1N1CCOCC1` the outcome was “inactive”. In the case of `NC(=O)c1sc2cc([N+](=O)[O-])ccc2c1Cl`, the outcome was “inactive”. With `Cc1ccc(C(=O)CNc2ccc(F)cc2)cc1` the outcome was “inactive”. With `Cc1cc(OCCN2CCN(C)CC2)ccc1C(C)C` the outcome was “active”. With `Cc1ccc2c(Cl)c(C(=O)Nc3cc(S(N)(=O)=O)ccc3C)sc2c1` the outcome was “inactive”. In the case of `CCN1CCN(C2CCN(Cc3ccccc3)CC2)CC1`, the outcome was “inactive”. In the case of `COc1cccc(NC(=O)CN2CCN(c3nc4ccc([N+](=O)[O-])cc4s3)CC2)c1`, the outcome was “inactive”. With `COc1ccccc1OCCNc1cc(N2CCOCC2)ccc1[N+](=O)[O-]` the outcome was “inactive”. With `O=C(O)c1sc2cc(F)ccc2c1Cl` the outcome was “inactive”. In the case of `NCCNc1ccc([N+](=O)[O-])c(N2CCCCC2)c1`, the outcome was “inactive”. In the case of `COC(=O)NC(c1ccc(Br)cc1)C(Cl)(Cl)Cl` (centres undefined), the outcome was “inactive”. For `COc1ccccc1N(CC(=O)NC12CC3CC(CC(C3)C1)C2)S(=O)(=O)c1ccccc1`, the outcome was “inactive”. In the case of `O=S(=O)(NCCN1CCOCC1)c1ccc(I)cc1`, the outcome was “inactive”. With `O=C(NCCc1ccc(F)cc1)C1CC(=O)N(c2ccccc2)C1` (centres undefined) the outcome was “inactive”. In the case of `O=C(c1ccc(CN2CCOCC2)cc1)N(Cc1ccccc1)Cc1ccccc1`, the outcome was “active”. In the case of `COc1ccc(Nc2nc(Nc3ccc(OC)cc3)nc(N3CCNCC3)n2)cc1`, the outcome was “inactive”. With `Cc1ccc(OCCOCCN2CCN(C)CC2)c(Br)c1` the outcome was “inactive”. For `O=[N+]([O-])c1ccc(S(=O)(=O)Nc2cc(Cl)ccc2O)cc1`, the outcome was “inactive”. With `COc1ccc(N(CC(=O)Nc2ccc(C)cc2)S(C)(=O)=O)c(OC)c1` the outcome was “inactive”. With `COc1ccc(S(=O)(=O)N2CCN(c3ccccc3F)CC2)cc1OC` the outcome was “inactive”. With `O=C(Nc1ccccc1F)C1CC(=O)N(c2ccccc2F)C1` (centres undefined) the outcome was “inactive”. For `CNC(=O)CN(c1ccc(F)cc1)S(C)(=O)=O`, the outcome was “inactive”. With `CCc1cccc(C)c1NC(=O)c1cc(OC)cc(OC)c1` the outcome was “inactive”. In the case of `O=C(O)c1ccc(C(=O)O)c(S(=O)(=O)c2cc(C(=O)O)ccc2C(=O)O)c1`, the outcome was “inactive”. With `O=C(CCN1CCCC1)Nc1ccc2c(c1)CCC2` the outcome was “inactive”. With `O=C(c1cccc([N+](=O)[O-])c1)c1ccc2c(c1)C(=O)N(c1nccs1)C2=O` the outcome was “inactive”. For `NNc1ncnc2sc3c(c12)CCCC3`, the outcome was “inactive”. For `C=CCNC(=O)COc1ccc(C)cc1Br`, the outcome was “inactive”. In the case of `CCOc1ccccc1C(=O)Nc1ccc([N+](=O)[O-])cc1OC`, the outcome was “inactive”. For `CC1CCCN(CCCCOc2ccccc2F)C1` (centres undefined), the outcome was “inactive”. For `O=C(NCc1cccnc1)C(CCO)Sc1nc2sc3c(c2c(=O)[nH]1)CCCC3` (centres undefined), the outcome was “inactive”. In the case of `COc1c(S(=O)(=O)NCc2ccncc2)ccc(Cl)c1Cl`, the outcome was “inactive”. In the case of `O=C(C1=C(O)C(=O)N(c2ncccn2)C1c1cccc([N+](=O)[O-])c1)c1ccco1` (centres undefined), the outcome was “inactive”. With `CC(=O)NS(=O)(=O)c1ccc(NC(=O)C2C3C=CC(C3)C2C(=O)O)cc1` (centres undefined) the outcome was “inactive”. In the case of `O=C(NCCCN1CCOCC1)c1ccccc1Br`, the outcome was “inactive”. With `COc1ccc(Cl)cc1NC(=O)CSc1nc2ncccc2[nH]1` the outcome was “inactive”. With `O=C(Nc1cccnc1)c1cccc(C(=O)Nc2cccnc2)c1` the outcome was “inactive”. In the case of `CCc1ccc(OCC(=O)Nc2ccc(F)cc2)cc1`, the outcome was “inactive”. With `CCOc1ccc(NC(=O)C(=O)NCCc2ccc(Cl)cc2)cc1` the outcome was “inactive”. For `O=C(NC12CC3CC(CC(C3)C1)C2)c1ccccc1C(=O)NC12CC3CC(CC(C3)C1)C2`, the outcome was “inactive”. With `O=C(NCc1cccnc1)C(O)(c1ccccc1)c1ccccc1` the outcome was “inactive”. For `Cc1cccc(NC(=O)c2ccc(Cl)c(Cl)c2)c1C`, the outcome was “inactive”. In the case of `Clc1ccc(CN2CCOCC2)c(Cl)c1`, the outcome was “inactive”. With `COc1ccc(-c2cc(C(=O)Nc3cccnc3)c3ccccc3n2)cc1` the outcome was “inactive”. For `CCOc1ccc(-c2cc(C(=O)NCc3ccccn3)c3ccccc3n2)cc1`, the outcome was “inactive”. In the case of `COc1ccc(C(O)=C2C(=O)C(=O)N(CCN3CCOCC3)C2c2ccncc2)cc1C` (centres undefined), the outcome was “inactive”. With `NC(=O)CCSc1ccc(Cl)cc1` the outcome was “inactive”. For `CCOc1ccc2nc(SCC(=O)NC(C)=O)sc2c1`, the outcome was “inactive”. With `CC(=O)N(c1ccccc1)C1CC(C)Nc2ccccc21` (centres undefined) the outcome was “inactive”. In the case of `Cc1cc(Cl)ccc1NC(=O)c1cccnc1`, the outcome was “inactive”. For `COc1ccc(CSc2nnc(-c3ccc(Cl)cc3Cl)o2)cc1[N+](=O)[O-]`, the outcome was “inactive”. For `Cc1nnc(NC(=O)CSc2nnnn2-c2ccc(Cl)cc2)s1`, the outcome was “inactive”. For `COc1cc(C=O)cc(Br)c1OCc1ccccn1`, the outcome was “inactive”. For `CCc1ccc(NC(=O)Nc2ccccc2)cc1`, the outcome was “inactive”. With `CS(=O)(=O)N(Cc1ccc(C(=O)Nc2cccnc2)cc1)c1ccccc1` the outcome was “inactive”. For `CCOc1ccc(NC(=O)Nc2nnc(Cc3ccc(OC)cc3)s2)cc1`, the outcome was “inactive”. With `O=C(Nc1ccccc1)Nc1ccccc1C(=O)N1CCOCC1` the outcome was “active”. With `O=C1NCCCc2nc(N3CCOCC3)sc21` the outcome was “inactive”. In the case of `COc1ccc(C(=O)NCCCN2CCOCC2)cc1Br`, the outcome was “inactive”. In the case of `CS(=O)(=O)N1CCN(c2ccc(C(=O)NC3C4CC5CC(C4)CC3C5)cc2[N+](=O)[O-])CC1` (centres undefined), the outcome was “inactive”. With `CC(=O)c1ccc(NC(=O)COc2ccc(Br)c(C)c2)cc1` the outcome was “inactive”. With `Cc1cc(OCCN2CCOCC2)nc(NCc2ccccc2)n1` the outcome was “inactive”. In the case of `O=C(O)c1sc2ccccc2c1Cl`, the outcome was “inactive”. With `COc1ccc(OC)c(NC(=O)CC2CCCCC2)c1` the outcome was “inactive”. For `Cc1cc(C)c2nc(C)cc(Nc3ccc4c(c3)OCCO4)c2c1`, the outcome was “inactive”. For `CC(C)COc1ccc(C(=O)Nc2ccc([N+](=O)[O-])cc2Cl)cc1`, the outcome was “inactive”. With `NC(=O)c1ccc2[nH]c3c(c2c1)CCCC3` the outcome was “inactive”. For `Cn1c(SCC(=O)Nc2ccccc2)nc2ccccc21`, the outcome was “inactive”. For `O=C(COc1ccc(Cl)cc1)Nc1ccc(F)c(F)c1`, the outcome was “inactive”. For `O=C(O)Cn1c2ccccc2c2cc([N+](=O)[O-])ccc21`, the outcome was “inactive”. For `Cc1ccc(C(C)C)cc1OCCN1CCCC1`, the outcome was “inactive”. For `CC(=O)Nc1ccc(CN2CCOCC2)cc1`, the outcome was “inactive”. With `O=C1CC(N2CCN(c3ccc([N+](=O)[O-])cc3)CC2)C(=O)N1c1cccc(Cl)c1` (centres undefined) the outcome was “inactive”. In the case of `CCCC(=O)Nc1cccc(NC(=O)COc2ccc(C)c(C)c2)c1`, the outcome was “inactive”. In the case of `CNC(=O)C(=O)NCCc1ccccc1`, the outcome was “inactive”. With `Clc1ccccc1OCCCCN1CCOCC1` the outcome was “active”. For `CCc1ccc(N2CC(C(=O)NC(C)CC)CC2=O)cc1` (centres undefined), the outcome was “inactive”. For `CCN(CC)CCC(=O)c1ccc(C(C)C)cc1`, the outcome was “inactive”. In the case of `O=C(Nc1ccc(OCC(=O)N2CCOCC2)cc1)c1cc(F)c(F)cc1Cl`, the outcome was “inactive”. For `Cc1ccc(S(=O)(=O)N2CCC(N3CCCCCC3)CC2)cc1`, the outcome was “inactive”. With `O=[N+]([O-])c1ccccc1/C=C/CN1CCN(C/C=C/c2ccccc2)CC1` the outcome was “inactive”. With `COc1ccccc1CN(C)C1CCN(C)CC1` the outcome was “inactive”. In the case of `Nc1cc(-c2ccccc2)nn1-c1ccccc1`, the outcome was “inactive”. With `CC(=O)Nc1ccc(CN2CCN(c3ccc(C(C)=O)cc3)CC2)cc1` the outcome was “inactive”. With `O=C(CCCOc1ccc(Cl)cc1Cl)N1CCCC1` the outcome was “inactive”. For `CC(=O)c1nc2ccccc2n1Cc1ccccc1`, the outcome was “inactive”. For `CC(C)c1ccc(OCC(=O)N2CCCC2)cc1`, the outcome was “inactive”. With `O=C(COc1ccc(F)cc1)NCc1ccco1` the outcome was “inactive”. With `CC(C)(C)C1CCC(NCc2ccncc2)CC1` (centres undefined) the outcome was “active”. In the case of `COc1cccc(NC(=O)Nc2nnc(-c3cccc(OC)c3)s2)c1`, the outcome was “inactive”. With `Cc1ccc(N2CCN(C3CCCCCC3)CC2)cc1` the outcome was “active”. With `Cc1ccccc1-c1nc(-c2ccncc2)no1` the outcome was “inactive”. In the case of `Cc1nc(-c2c[nH]c3ccccc23)cs1`, the outcome was “inactive”. For `CS(=O)(=O)N(CC(=O)N1CCCCCC1)c1cccc(Cl)c1Cl`, the outcome was “inactive”. For `CCn1c2c(c3cc([N+](=O)[O-])ccc31)CCCC2=O`, the outcome was “inactive”. In the case of `O=C(COc1ccc([N+](=O)[O-])cc1)Nc1cccc(Br)c1`, the outcome was “inactive”. For `O=C(c1ccc(C#CC2(O)CCCCC2)cc1)N1CCN(c2ccccc2Cl)CC1`, the outcome was “inactive”. In the case of `O=[N+]([O-])c1ccccc1OCCCCN1CCCCC1`, the outcome was “inactive”. With `O=C(Nc1ccccc1C(=O)NCCN1CCOCC1)c1cccc(I)c1` the outcome was “inactive”. With `CCC1CCC(N2CCN(CC)CC2)CC1` (centres undefined) the outcome was “active”. With `NC(=O)CN(Cc1ccccc1Cl)S(=O)(=O)c1ccc(Cl)cc1` the outcome was “inactive”. In the case of `O=C1CCC(=O)N1c1ccc(S(=O)(=O)c2ccc(N3C(=O)CCC3=O)cc2)cc1`, the outcome was “inactive”. For `O=C1CC(N2CCN(c3ccccc3O)CC2)C(=O)N1c1ccc(Br)cc1` (centres undefined), the outcome was “inactive”. With `CC(=O)Nc1ccc(NC(=O)c2ccc(F)cc2)cc1` the outcome was “inactive”. With `CC(=O)c1ccc(N2CCN(C(=O)c3c(F)c(F)cc(C)c3Cl)CC2)c(F)c1` the outcome was “inactive”. For `CCN(CC)CCCOc1ccc(C)cc1[N+](=O)[O-]`, the outcome was “inactive”. For `Cc1ccc(OCCOCCN2CCOCC2)c([N+](=O)[O-])c1`, the outcome was “active”. In the case of `COc1cc(C=O)ccc1OCCOc1ccc(C)cc1Br`, the outcome was “inactive”. For `N#CC1=C(SCc2ccccc2)NC(=O)CC1c1ccc(Br)cc1` (centres undefined), the outcome was “inactive”. For `O=C(Nc1ccc(C(=O)N2CCOCC2)cc1)C1COc2ccccc2O1` (centres undefined), the outcome was “inactive”. With `Clc1ccc(-c2nnc3ccc(NCc4ccccc4)nn23)cc1` the outcome was “inactive”. With `O=C1C(=O)N(c2ccccc2)C(c2ccccc2[N+](=O)[O-])C1=C(O)c1ccccc1` (centres undefined) the outcome was “inactive”. With `O=C(NCc1ccncc1)C(=O)NCc1ccco1` the outcome was “inactive”. With `O=S(=O)(CCc1ccccc1)Nc1ccccc1` the outcome was “inactive”. For `O=C(COc1cccc([N+](=O)[O-])c1)Nc1ccc(-c2nnc(-c3ccco3)o2)cc1`, the outcome was “inactive”. In the case of `COc1ccc(C2C(=C(O)c3ccc(C)cc3)C(=O)C(=O)N2c2ccccn2)cc1` (centres undefined), the outcome was “inactive”. In the case of `COc1ccc(CC(=O)NC(c2ccccc2)c2ccccc2)cc1OC`, the outcome was “inactive”. In the case of `Fc1ccccc1OCCN1CCCC1`, the outcome was “inactive”. With `COc1cccc(CN2CCN(C/C=C/c3ccccc3)CC2)c1OC` the outcome was “inactive”.
